The values below come from PubChem BioAssay (NCATS).

Molecules are shown by their SMILES. Inconclusive results are not listed. Calls of active or inactive are those of the source. Calls follow the shape of the dose curve; as a rule, active = well fitted activation curve with a large enough effect; inconclusive = small, poorly fitted or top-dose-only effect; inactive = no such curve, though single readings can be large or run the other way.
Potency is read from the fitted curve at half-maximal effect.

The test is described as follows: qHTS for activators of Nrf2/ARE signaling pathway screened against the NCATS CANVASS Library (AID 1347391). Also: nearly all actives have a fitted effect of over 60% in size. The following applies: ARE-bla HepG2, beta-lactamase reporter, 16 h; series mostly up to 46.1 µM. In short, it runs like this: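 Eleven-point qHTS, 16 h treatment of HepG2 cells carrying an ARE-driven beta-lactamase reporter; CCF4 ratio read (405 nm excitation, 460 and 530 nm emission), with CellTiter-Glo ATP luminescence for viability.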
In the case of `CC(C)=CCC[C@]12c3cc4c(cc3CC[C@@]1(C)[C@H](C)CC[C@@H]2O)[nH]c1ccccc14`, the Potency entry was “inactive”.
For the compound `C/C=C/C1C=CC2CC(C)CC(C)C2C1C(=O)CC(=O)NC(CO)C/C=C/CCCCC` (stereo unspecified), the Potency is 16.6 µM (active).
Regarding `C=CC(CCCCC)C1C(=O)NC(=O)C1C(=O)C1C(/C=C/C)C=CC2CC(C(=O)O)CC(C)C21` (stereo unspecified), the Potency was 3.31 µM (active).
As to `COc1cc(/C=C/C(=O)OC[C@@H](Cc2ccc(O)c(OC)c2)[C@@H](COC(=O)/C=C/c2ccc(O)c(OC)c2)Cc2ccc(O)c(OC)c2)ccc1O`, the Potency result was “inactive”.
With `C=C1CC[C@@H](O[C@H]2C[C@@](O)([C@H](C)NC(=O)c3[nH]c(C)c(Cl)c3Cl)[C@H](O)[C@@H](C)O2)[C@@H]2C=C[C@H](C)C(/C(O)=C3/C(=O)[C@H](C(C)C)N([C@@H]4O[C@H](C)[C@H](OC(N)=O)[C@H](OC(C)=O)[C@@H]4OC)C3=O)[C@@H]12` (stereo partly specified), the Potency entry was “inactive”.
Regarding `COc1c(O)cc2c(c1O)C(=O)c1c(coc1C)C2=O`, the Potency is 7.41 µM (active).
For the compound `CC(=O)O[C@H]1c2ccccc2-c2c3c(cc4c2[C@@H]1N(C(C)=O)CC4)OCO3`, the Potency is 8.31 µM (active).
In the case of `C=CC(CCCCC)C1C(=O)NC(=O)C1C(=O)C1C2C(C)CC(C(=O)O)CC2CC1(O)C(=O)/C=C/C` (stereo unspecified) it was 2.09 µM (active); in that of `C[n+]1cc2cc(C(N)=O)[nH]c3c(=N)c(Cl)c(N)c1c23`, “inactive”; in that of `O=c1cc(-c2ccc(O)c(O)c2)oc2cc(O[C@@H]3O[C@H](CO)[C@@H](O)[C@H](O)[C@H]3O)cc(O)c12`, “inactive”.
As for `CC[C@H]1[C@H](C)[C@H](c2cc(OC)c(OC)cc2OC)[C@@H](C)[C@H](c2cc(OC)c(OC)cc2OC)[C@@]12C=C(OC)C(=O)C=C2OC`, the figure is 14.8 µM (active).
